Assay results: PubChem BioAssay (NCATS)
Records with an inconclusive call do not appear. Where a call stands in place of a potency, no number is given. Activity calls are given as the source filed them. Calls follow the shape of the dose curve; as a rule, active = well fitted inhibition curve with a large enough effect; inconclusive = small, poorly fitted or top-dose-only effect; inactive = flat fitted curve, though single readings scatter.
Potency is read from the fitted curve at half-maximal effect.

Assay: P-glycoprotein substrates identified in KB-8-5-11 adenocarcinoma cell line, qHTS therapeutic library screen (AID 1346987); also: nearly all actives have a fitted effect of over 65% in size
Conditions: KB-8-5-11 (P-gp overexpressing) viability, CellTiter-Glo, 72 h; series mostly up to 44.5 µM
In short: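 P-gp-mediated resistance screen: KB-8-5-11 cells treated 72 h with compounds in dose-response. CellTiter-Glo viability.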
In the case of `OCCCNc1ccccc1`, the Potency is reported as “inactive”.
With `C=N[C@@H](C(=O)N[C@@H]1C(=O)N2[C@@H]1SC(C)(C)[C@@H]2C(=O)O)c1ccccc1` the Potency was “inactive”.
In the case of `c1ccc2cc(C3=NCCN3)ccc2c1`, the Potency is reported as “inactive”.
In the case of `O=C1CCC(=O)N1CO`, the Potency is reported as “inactive”.
For `C[Se]CC[C@H](N)C(=O)O`, the Potency was “inactive”.
With `O=C(O)c1ccc(NC(=O)[C@H](Cc2ccc(O)cc2)NC(=O)c2ccccc2)cc1` the Potency was “inactive”.
In the case of `CCOC(=O)[C@H](CS)NCCN[C@@H](CS)C(=O)OCC`, the Potency is reported as “inactive”.
With `CC1CS(=O)(=O)CCN1/N=C/c1ccc([N+](=O)[O-])o1` (stereo not given) the Potency was “inactive”.
For `C=C1CC[C@H](O)CC1=C/C=C1\CCC[C@]2(C)[C@@H]([C@H](C)/C=C/[C@H](C)C(C)C)CC[C@@H]12`, the Potency was “inactive”.
For `C=C1[C@@H]2CC[C@@H](C2)C1(C)C`, the Potency was “inactive”.
For `Oc1cc(O)cc(O)c1`, the Potency was “inactive”.
With `Oc1cccc(O)c1O` the Potency was “inactive”.
In the case of `COc1cc2c(cc1OC)[C@@H](Cc1cc(OC)c(OC)c(OC)c1)[N+](C)(CCCOC(=O)CC/C=C/CCC(=O)OCCC[N+]1(C)CCc3cc(OC)c(OC)cc3[C@H]1Cc1cc(OC)c(OC)c(OC)c1)CC2` (stereo not given in full), the Potency is reported as “inactive”.
In the case of `C=CC(=O)O`, the Potency is reported as “inactive”.
With `CC(C)CCC[C@@H](C)[C@H]1CC[C@H]2[C@@H]3CC[C@@H]4C[C@H](O)CC[C@]4(C)[C@H]3CC[C@]12C` the Potency was “inactive”.
For `CN[C@@H]1[C@@H](O)[C@@H](O[C@@H]2[C@@H](O)[C@H](O[C@H]3O[C@H](CN)[C@@H](O)[C@H](O)[C@H]3O)[C@@H](N)C[C@H]2NC(=O)C(O)CN)OC[C@]1(C)O` (stereo not given in full), the Potency was “inactive”.
For `Oc1ccc(Cl)c2c1CCC2`, the Potency was “inactive”.
In the case of `Cc1ccc(S(=O)(=O)NC(=O)N[C@@H](C)Cc2ccccc2)cc1`, the Potency is reported as “inactive”.
For `Nc1nccs1`, the Potency was “inactive”.
In the case of `CCOc1cc(-c2nccc3cc(OC)c(OC)cc23)cc(OCC)c1OCC`, the Potency is reported as 13 µM (active).
With `CCCCCCCCCCCCOCCCN` the Potency was “inactive”.
In the case of `NC(=O)[C@@H]1CCCN1C(=O)[C@H](Cc1cnc[nH]1)NC(=O)[C@@H]1CCC(=O)N1`, the Potency is reported as “inactive”.
For `CC(=O)[C@@]1(O)CC[C@H]2[C@@H]3C=C(Cl)C4=CC(=O)[C@@H]5C[C@@H]5[C@]4(C)[C@H]3CC[C@@]21C`, the Potency was “inactive”.
For `CC/C=C\C/C=C\C/C=C\C/C=C\C/C=C\C/C=C\CCC(=O)O`, the Potency was “inactive”.
In the case of `CC1=CC(=O)NS(=O)(=O)O1`, the Potency is reported as “inactive”.
For `O=C(O)[C@H]1C(=CCO)O[C@H]2CC(=O)N12`, the Potency was “inactive”.
For `NC(=O)CC[C@@H]1NC(=O)[C@H](Cc2ccccc2)NC(=O)[C@H](Cc2ccc(O)cc2)NC(=O)[C@@H](N)CSSC[C@@H](C(=O)N2CCC[C@H]2C(=O)N[C@@H](CCCN=C(N)N)C(=O)NCC(N)=O)NC(=O)[C@H](CC(N)=O)NC1=O`, the Potency was “inactive”.
For `CC(=O)Nc1c(I)c(C(=O)O)c(I)c(N(C)C(C)=O)c1I`, the Potency was “inactive”.
In the case of `CNC(=O)[C@H](Cc1c[nH]c2ccccc12)NC(=O)[C@@H](CC(=O)NO)CC(C)C`, the Potency is reported as “inactive”.
In the case of `O=C(O)c1cc(O)c2c(c1)[C@H]([C@H]1c3cc(C(=O)O)cc(O)c3C(=O)c3c(O[C@@H]4O[C@H](CO)[C@@H](O)[C@H](O)[C@H]4O)cccc31)c1cccc(O[C@@H]3O[C@H](CO)[C@@H](O)[C@H](O)[C@H]3O)c1C2=O`, the Potency is reported as “inactive”.
In the case of `CCOC(=O)Cc1ccc(-c2ccccc2)cc1`, the Potency is reported as “inactive”.
With `O=C(/C=C/c1cccc(F)c1)NC1CC1` the Potency was “inactive”.
With `CO[C@H]1C[C@H](O[C@H]2[C@H](C)[C@@H](O[C@@H]3O[C@H](C)C[C@H](N(C)C)[C@H]3O)[C@@H](C)C[C@]3(CO3)C(=O)[C@H](C)[C@@H](O)[C@@H](C)[C@@H](C)OC(=O)[C@@H]2C)O[C@@H](C)[C@@H]1O` the Potency was “inactive”.
With `CCCCCCCCCCCCCCCCCCOCC(COP(=O)([O-])OCC[N+](C)(C)C)OC` (stereo not given) the Potency was “inactive”.
For `CN1CCc2c(c3ccccc3n2Cc2ccccc2)C1`, the Potency was “inactive”.
With `CC12CCC(C1)C(C)(C)C2=O` (stereo not given) the Potency was “inactive”.
In the case of `CC(C)=CCC/C(C)=C/C=C/C(C)=C/C=C/C(C)=C/C=C/C=C(C)/C=C/C=C(C)/C=C/C=C(\C)CCC=C(C)C`, the Potency is reported as “inactive”.
For `COC(=O)c1ccccc1O`, the Potency was “inactive”.
With `OC/C=C/c1ccccc1` the Potency was “inactive”.
For `ClC(Cl)Cl`, the Potency was “inactive”.
